# Experimental data published in ChEMBL document CHEMBL3988442, “University of Dundee, Small-Polar-MMV Screening Library” (2021).
# Target: T1, Methionyl-tRNA synthetase, putative (Leishmania donovani (strain BPK282A1)) (UniProt E9BF75)
# T1 sequence (whole entry): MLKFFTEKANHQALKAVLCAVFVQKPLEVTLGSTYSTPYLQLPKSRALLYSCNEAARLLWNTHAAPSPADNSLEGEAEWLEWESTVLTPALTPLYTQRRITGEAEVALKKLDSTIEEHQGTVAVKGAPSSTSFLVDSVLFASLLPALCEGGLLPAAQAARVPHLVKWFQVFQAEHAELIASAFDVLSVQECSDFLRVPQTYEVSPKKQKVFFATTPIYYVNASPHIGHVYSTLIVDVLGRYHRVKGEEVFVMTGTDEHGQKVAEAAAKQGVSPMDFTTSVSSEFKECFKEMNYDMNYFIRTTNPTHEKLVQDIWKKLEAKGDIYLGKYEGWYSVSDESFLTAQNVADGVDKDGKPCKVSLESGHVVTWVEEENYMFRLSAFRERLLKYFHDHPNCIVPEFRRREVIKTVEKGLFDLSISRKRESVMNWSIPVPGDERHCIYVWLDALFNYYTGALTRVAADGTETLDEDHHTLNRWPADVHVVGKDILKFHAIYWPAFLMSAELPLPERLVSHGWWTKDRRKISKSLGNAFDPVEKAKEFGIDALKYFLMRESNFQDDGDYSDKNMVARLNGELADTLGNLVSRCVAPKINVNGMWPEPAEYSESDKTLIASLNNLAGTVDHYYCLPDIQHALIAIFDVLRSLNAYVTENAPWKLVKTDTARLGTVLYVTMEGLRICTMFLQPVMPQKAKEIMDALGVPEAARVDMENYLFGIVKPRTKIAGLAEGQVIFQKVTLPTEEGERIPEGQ
# Test: Leishmania donovani Methionine tRNA synthetase (LdMetRS):v7. Dose response assay
# Assay type: functional
# Design: conc 80 nM, time 150 minutes
compound,measurement,setting,value
Cc1nc(N2CCC(C)CC2)c2ccsc2n1,PXC50,MAX_EFFECT 9.848484848,< 4
same,PXC50,MAX_EFFECT 11.2244898,< 4
CN1CCN(c2ccc3ccc(C(=O)N4CCCO4)cn23)CC1,PXC50,MAX_EFFECT 9.85915493,< 4
same,PXC50,MAX_EFFECT 16.48148148,< 4
Cc1nc(N2CCCC2)c2c3c(sc2n1)CCCC3,PXC50,MAX_EFFECT 9.895833333,< 4
same,PXC50,MAX_EFFECT 12.71929825,< 4
Cc1ccc(N2CCCC(N(C)c3ncnc4c3CCC4)C2)nn1 (stereo not given),PXC50,MAX_EFFECT 10.79812207,< 4
same,PXC50,MAX_EFFECT 20.18518519,< 4
Cc1nc(N(C)CCC(=O)O)c2cc(-c3ccccc3)sc2n1,PXC50,MAX_EFFECT 10.96256684,< 4
same,PXC50,MAX_EFFECT 15.76086957,< 4
Cc1cc2c(N3CCN(CCO)CC3)nc(-c3cccnc3)nc2s1,PXC50,MAX_EFFECT 11.05527638,< 4
same,PXC50,MAX_EFFECT 12.53071253,< 4
Cc1nc(N2C[C@@H](CN3CCCN(C)CC3)[C@@H](CO)C2)c2ccsc2n1,PXC50,MAX_EFFECT 12.53263708,< 4
same,PXC50,MAX_EFFECT 15.40469974,< 4
Nc1noc2ccc(-c3cnc4ccc(NCc5cccnc5)nn34)cc12,PXC50,MAX_EFFECT 15.26717557,< 4
same,PXC50,MAX_EFFECT 15.78947368,< 4
Cc1sc2nc(CCN)nc(N(C)CCCC3CCCO3)c2c1C (stereo not given),PXC50,MAX_EFFECT 15.90909091,< 4
same,PXC50,MAX_EFFECT 18.36734694,< 4
CNc1ccc2ncc(-c3ccc4onc(N)c4c3)n2n1,PXC50,MAX_EFFECT 16.28498728,< 4
same,PXC50,MAX_EFFECT 18.85964912,< 4
O=C(c1ccc2ccc(N3CCN(CC4CC4)CC3)n2c1)N1CCCO1,PXC50,MAX_EFFECT 19.44444444,< 4
same,PXC50,MAX_EFFECT 22.0657277,< 4
CCN(CC)C(=O)CN(C)c1nc(C)nc2sc(-c3ccccc3)cc12,PXC50,MAX_EFFECT 23.46666667,< 4
same,PXC50,MAX_EFFECT 30.15873016,< 4
CC(C)C[C@H](N)COc1ccc(-c2ccccc2)c(F)c1,PXC50,MAX_EFFECT 23.6673774,< 4
same,PXC50,MAX_EFFECT 25.46583851,< 4
CCN1c2ccc(-c3cncn3CCCn3ccnc3C)cc2CC1C (stereo not given),PXC50,MAX_EFFECT 36.73469388,< 4
same,PXC50,MAX_EFFECT 44.48598131,< 4
CN(c1ncnc2c1cnn2C)C1CCCN(c2cccnn2)C1 (stereo not given),PXC50,MAX_EFFECT 40.92592593,< 4
same,PXC50,MAX_EFFECT 46.94835681,< 4
CC(C)C[C@@H](N)COc1cccc(F)c1Oc1cccc(Cl)c1,PXC50,"BOTTOM 1.372222408, HILLSLOPE 1.087653332, MAX_EFFECT 50.72463768, TOP 100.0",4.03
same,PXC50,"BOTTOM -0.306407193, HILLSLOPE 1.563618531, MAX_EFFECT 56.92963753, TOP 100.0",4.11
Cc1nccn1CCCn1cncc1-c1ccc2c(c1)CC(C)N2C (stereo not given),PXC50,MAX_EFFECT 28.57142857,< 4
same,PXC50,MAX_EFFECT 43.36448598,< 4
CCc1nc(-n2nc(C)cc2N)c2c3c(sc2n1)CCCC3,PXC50,MAX_EFFECT 9.836065574,< 4
same,PXC50,MAX_EFFECT 10.69518717,< 4
CCc1nc(NCc2ccccn2)c2cc(C)sc2n1,PXC50,MAX_EFFECT 5.651105651,< 4
same,PXC50,MAX_EFFECT 6.030150754,< 4
Cc1nc(NC2CCCC2)c2c3c(sc2n1)CCCC3,PXC50,MAX_EFFECT 28.64583333,< 4
same,PXC50,MAX_EFFECT 30.70175439,< 4
CCn1ncc(-c2cc(C(F)(F)F)nc(N3CCC(N)CC3)n2)c1C,PXC50,MAX_EFFECT 0.522193211,< 4
same,PXC50,MAX_EFFECT 1.305483029,< 4
COc1ccc2c(c1)COB2O,PXC50,MAX_EFFECT 5.094339623,< 4
same,PXC50,MAX_EFFECT 9.589041096,< 4
CCNc1cc(-c2ccccn2)nc(Nc2ccc(F)cc2)n1,PXC50,MAX_EFFECT 11.72707889,< 4
same,PXC50,MAX_EFFECT 12.21532091,< 4
O=C(O)C1CCCN1c1nc(C2CC2)cc(C(F)(F)F)n1 (stereo not given),PXC50,MAX_EFFECT 5.221932115,< 4
same,PXC50,MAX_EFFECT 7.049608355,< 4
CS(=O)(=O)N1CCN(c2ccc3ccc(C(=O)NC4CCOCC4)cn23)CC1,PXC50,"BOTTOM 2.519402955, HILLSLOPE 2.221498876, MAX_EFFECT 53.88127854, TOP 54.22998304",4.8
same,PXC50,"BOTTOM -4.408166057, HILLSLOPE 3.645653811, MAX_EFFECT 56.79245283, TOP 54.33837105",4.78
CC(=O)N1CCN(CC2OB(O)c3ccccc32)CC1 (stereo not given),PXC50,MAX_EFFECT 12.26415094,< 4
same,PXC50,MAX_EFFECT 15.06849315,< 4
FC1(F)CCN(Cc2ccncc2)CC12CCN(c1cccnc1)C2 (stereo not given),PXC50,MAX_EFFECT 5.981308411,< 4
same,PXC50,MAX_EFFECT -0.453514739,< 4
CC(C)(C)c1nc(NCCO)c2c3c(sc2n1)CCCC3,PXC50,MAX_EFFECT 6.632653061,< 4
same,PXC50,MAX_EFFECT 7.323232323,< 4
Nc1noc2ccc(-c3cnc4ccc(N5CCCCC5)nn34)cc12,PXC50,"BOTTOM 2.074435444, HILLSLOPE 0.92774459, MAX_EFFECT 58.33333333, TOP 100.0",4.06
same,PXC50,"BOTTOM -0.552717408, HILLSLOPE 0.869319648, MAX_EFFECT 51.90839695, TOP 100.0",4.01
CC(C)C[C@@H](COc1cccc(F)c1Oc1ccc(Cl)cc1)N(C)C,PXC50,MAX_EFFECT 6.418219462,< 4
same,PXC50,MAX_EFFECT 11.30063966,< 4
